Test results as given in PubChem BioAssay (NCI).
About 79,000 compounds went through this panel and 15% of them were active in at least one assay; those are over-represented in the sample as a whole. Rule as the data show it: active = growth inhibition above about 70%; inactive = the rest.

How the values were obtained:
[1] = NCI Yeast Anticancer Drug Screen. Data for the rad50 strain (AID 155);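 also: 0% = growth of vehicle-only cultures of the same strain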; conditions: S. cerevisiae rad50 strain growth inhibition; at 50.0 µM; active compounds read high
Procedure, shortened: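 Cells are treated with compound, grown, and their growth is then scored against vehicle-only cultures of the same repair-deficient yeast strain.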

[2] = NCI Yeast Anticancer Drug Screen. Data for the mec2-1 strain (AID 157); conditions: S. cerevisiae mec2-1 strain, at 50.0 µM, active compounds read high
Procedure, shortened: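 Cells of the genetically defined mec2-1 yeast strain are incubated with test compound. Inhibition of growth is calculated against vehicle-treated controls.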

[3] = NCI Yeast Anticancer Drug Screen. Data for the sgs1 mgt1 strain (AID 161);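 also: 0% = growth of cultures given vehicle only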; conditions: S. cerevisiae sgs1 mgt1 strain, at 50.0 µM, active compounds read high
Procedure, shortened: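 Test agents were incubated with a DNA-repair-mutant yeast strain. Growth was then read and compared against vehicle-treated controls.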

[4] = NCI Yeast Anticancer Drug Screen. Data for the cln2 rad14 strain (AID 165);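 also: 0% = growth equal to vehicle treated cultures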; conditions: S. cerevisiae cln2 rad14 strain, at 50.0 µM, active compounds read high
Procedure, shortened: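 The screen exposed genetically defined yeast (cln2 rad14) to test compounds and scored growth inhibition relative to vehicle-treated controls.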

[5] = NCI Yeast Anticancer Drug Screen. Data for the bub3 strain (AID 167); conditions: S. cerevisiae bub3 mutant strain, at 50.0 µM, active compounds read high
Procedure, shortened: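 Part of a panel of yeast mutants defective in DNA damage repair or cell cycle regulation. Each strain is grown with compound, and inhibition is calculated relative to solvent-treated cultures.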

[6] = NCI Yeast Anticancer Drug Screen. Data for the mlh1 rad18 strain (AID 175); conditions: S. cerevisiae mlh1 rad18 strain growth inhibition; at 50.0 µM; active compounds read high
Procedure, shortened: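 Compound-treated yeast growth, normalised to vehicle controls. Strain bears defined DNA repair mutations.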

Measured: growth inhibition

CCCCCCCCCCCCSC1=CC(=O)C(SCCCCCCCCCCCC)=CC1=O
inactive: [1] -15.8% | [2] -6.55% | [3] -5.6% | [4] -13.2% | [5] -4.5% | [6] -34.1%

O=C1OC2=C(CCCCC2)C(N2CCCCC2)C12SCCCS2 (configuration not stated)
inactive: [1] -7.9% | [2] -6.2% | [3] -5.2% | [4] -17.3% | [5] -3.25% | [6] -14.9%

COC(=O)C1=COC(OC2OC(CO)C(O)C(O)C2O)C2C(C)CC(=O)C12 (configuration not stated)
inactive: [1] -39.2% | [2] -39% | [3] -22.4% | [4] 20.6% | [5] -29.9% | [6] -20.4%

NC(N)=Nc1nc2ccccc2[nH]1
inactive: [1] 15.9% | [2] -2.85% | [3] 19.4% | [4] -26.4% | [5] 11.7% | [6] 18.1%

COc1cc(-c2ccc(Nc3ccccc3C(=O)O)c(OC)c2)ccc1Nc1ccccc1C(=O)O
inactive: [1] -4.45% | [2] 0.2% | [3] 1.05% | [4] 8.15% | [5] 3.8% | [6] -11.9%

CCCCNc1ccc(Cl)cc1
inactive: [1] 0.75% | [2] -5.4% | [3] -16.7% | [4] -27.9% | [5] -15.5% | [6] -15.6%

CC(CC(C(=O)N(C)C)(c1ccccc1)c1ccccc1)[N+](C)(C)[O-] (configuration not stated)
inactive: [1] 5.5% | [2] 17.4% | [3] 0.1% | [4] 11.9% | [5] 13.3% | [6] 3.8%

S=C1NCCN1c1ccc(Cl)cc1
inactive: [1] -16.4% | [2] -16.1% | [3] -20.4% | [4] -21.8% | [5] -30.5% | [6] 5.55%

CC(=O)C(C)(C)OC(=O)COc1ccc(Cl)cc1
inactive: [1] -39% | [2] -2.75% | [3] -9.45% | [4] 43.4% | [5] 32.3% | [6] -24.6%

C/C=C/c1ccc(OCC)c(OC)c1
inactive: [1] 24.4% | [2] 6.25% | [3] 12.3% | [4] -8.8% | [5] -17.2% | [6] 16.3%

c1ccc2c(c1)NC(N1CCCCC1)=Nc1ncncc1-2
inactive: [1] 14.8% | [2] -8.15% | [3] 7.75% | [4] -15.1% | [5] -1.7% | [6] 2%

CC(C)(O)C(c1ccccc1)S(=O)(=O)O (configuration not stated)
inactive: [1] -2.5% | [2] -18.6% | [3] -0.3% | [4] -27.4% | [5] -0.45% | [6] 48.5%

C#CC(C)(O)c1ccccc1 (configuration not stated)
inactive: [1] -1.15% | [2] -22.1% | [3] -7.75% | [4] -21.6% | [5] -1.95% | [6] -11.6%

CNCCCN1CCCCC1
inactive: [1] 31.8% | [2] 16% | [3] 22.4% | [4] 6.3% | [5] -4.4% | [6] 13.6%

CCSc1[nH]c(NC(=NC(C)C)NC(=O)c2ccccc2)c(C(N)=O)c1C(N)=O
inactive: [1] 2.75% | [2] 1.35% | [3] 0.8% | [4] 9.3% | [5] -4.75% | [6] 18.6%

COC(=O)c1ccc(C(=O)OC)c2nc3ccccc3nc12
inactive: [1] 13.1% | [2] 9.35% | [3] 8.45% | [4] 8.9% | [5] 15.1% | [6] 7.6%

N#C/C(=C1\SC(N=Nc2ccc(Cl)cc2)C(=O)N1c1ccccc1)c1nc2ccccc2[nH]1 (configuration not stated)
inactive: [1] 6.6% | [2] 6.05% | [3] 6.75% | [4] -40.9% | [5] 3.05% | [6] -5.05%

CCCCC(CC)CN(CCOC(=O)c1cc2ccccc2oc1=O)CC(CC)CCCC (configuration not stated)
inactive: [1] 20.8% | [2] -4.2% | [3] 48.8% | [4] 55% | [5] 20.8% | [6] 31.8%

Cc1cc(N=[N+]=[N-])c2cc3c(cc2n1)OCO3
inactive: [1] -32.2% | [2] -7.5% | [3] -0.4% | [4] -39% | [5] 5.65% | [6] 14%

COC(=O)C1CCc2ccccc2C1=O (configuration not stated)
inactive: [1] -12.6% | [2] -13.7% | [3] 1.95% | [4] 6.4% | [5] 2.7% | [6] 12.2%

O=C(CCCCl)c1ccc(O)cc1
inactive: [1] -29.4% | [2] -36% | [3] 2.75% | [4] 11.8% | [5] -17.6% | [6] 0.1%

CN(C)CCNc1ccc(NCCN(C)C)c2c1C(=O)c1ncsc1C2=O
inactive: [1] -8.15% | [2] -0.8% | [3] 14.2% | [4] 8.35% | [5] 2.1% | [6] -16.8%

CCCC(=O)OC1CCCC1
inactive: [1] 27.9% | [2] 27.8% | [3] 20.4% | [4] 24.1% | [5] 21.8% | [6] 28.7%

c1ccc(-c2cnn3c(-c4ccccc4)cnnc23)cc1
inactive: [1] -1.65% | [2] -8.1% | [3] -2.55% | [4] 2.8% | [5] 2.8% | [6] 4.65%

CCOC(=O)/C(CC)=N\O
inactive: [1] 8.55% | [2] -4.85% | [3] 3.75% | [4] 3.25% | [5] -4.45% | [6] 19.2%

CC(c1ccccc1)n1cnc2c(Cl)ncnc21 (configuration not stated)
inactive: [1] 5% | [2] -16.7% | [3] 5.05% | [4] -0.5% | [5] 6.3% | [6] -17.2%

O=P1(c2ccccc2)c2ccccc2CCc2ccccc21
inactive: [1] 18% | [2] 2.75% | [3] 21.8% | [4] 22.1% | [5] 2.25% | [6] 8.35%

O=C(Nc1cccc2ccccc12)ON1C(=O)c2ccccc2C1=O
inactive: [1] -6.6% | [2] -39.6% | [3] -0.1% | [4] 12.5% | [5] -5.7% | [6] -2.4%

Cc1cc2c(cc1C)NC(C)CC(=O)N2 (configuration not stated)
inactive: [1] 5.8% | [2] -13.1% | [3] 4.2% | [4] 14.1% | [5] -0.2% | [6] 21.7%

O=C1c2ccccc2C(=O)N1c1ccccc1Cl
inactive: [1] 4.45% | [2] -11% | [3] 27.8% | [4] -111% | [5] 39% | [6] 19.7%

OC1(Cc2ccccn2)CCCc2ccccc21 (configuration not stated)
inactive: [1] 7.5% | [2] 9.55% | [3] -1.95% | [4] -15.3% | [5] -8.45% | [6] 4.95%

CC(C)=CCC1=C(O)[C@@](O)(CC=C(C)C)C(=O)C(C(=O)CC(C)C)=C1O
inactive: [1] 28.2% | [2] 7.95% | [3] 31.7% | [4] 26.4% | [5] 35.2% | [6] 29.6%

COC(=O)Nc1cccc(OC(=O)Nc2cccc(Cl)c2)c1
inactive: [1] 10.3% | [2] 25.2% | [3] 26.6% | [4] -2.85% | [5] 31.4% | [6] 1.4%

O=C1CSCCO1
inactive: [1] -7.3% | [2] -27.4% | [3] -3.6% | [4] -37% | [5] 1.05% | [6] -7%

C=C(C)C(=O)OCCOCCOCCOC(=O)C(=C)C
inactive: [1] 8.4% | [2] -19.2% | [3] -9.75% | [4] 3% | [5] -7.7% | [6] 4.5%

CCCC1OC(c2ccc(OC)cc2)OCC1CC (configuration not stated)
inactive: [1] 2.65% | [2] 0.95% | [3] -0.3% | [4] -16.4% | [5] 30.9% | [6] -0.75%

CCN(CC)CCOC(=O)c1ccc(N=Nc2cc(C(=O)O)ccc2O)cc1
inactive: [1] 14.8% | [2] -6.3% | [3] 4.1% | [4] -6.55% | [5] -0.8% | [6] -12.5%

O=C1CCCc2c1cc1c3c(cccc23)CC1
inactive: [1] -9.9% | [2] -23.2% | [3] 0.7% | [4] -15.6% | [5] 9.8% | [6] -1.85%

Cc1cc2c(cc1C)C(=O)c1ccccc1C2=O
inactive: [1] -29.3% | [2] -36.1% | [3] -15.1% | [4] -6.7% | [5] -30.7% | [6] -21.8%

CCN(CC)CCCNc1ccc(-c2cc(OC)cc3cccnc23)cc1
inactive: [1] -5.95% | [2] -17.1% | [3] -0.05% | [4] -14.1% | [5] 6% | [6] 4.4%

OCCn1c2ccccc2c2ccccc21
inactive: [1] 20.2% | [2] -2.65% | [3] 18.6% | [4] -17.2% | [5] 14% | [6] -0.7%

COC1c2ccccc2C(C)(C)c2nc3ccccc3cc21 (configuration not stated)
inactive: [1] -1.05% | [2] -10% | [3] -4.6% | [4] -38% | [5] 1.6% | [6] -3.1%
